In the library only some 2.2% were active in any assay of this set; here they are far more common.
rTrxR1 inhibitor – inhibitors of rat thioredoxin reductase 1; O89049; recombinant rTrxR1, NADPH fluorescence consumption, selenite substrate; Potency, µM (highest dose often 114 µM), for inactives: top-dose activity change, negative = inhibition, actives largely listed as inhibitors; hit rate 1% among 390,000; note: potency is the fitted concentration of half-maximal effect; % is set by controls: 0 for no effect and ±100 for the full control effect; nearly all actives have a fitted effect of over 65% in size
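Rat TrxR1 (90 nM in the dispensed reagent) was pre-reduced with 400 uM NADPH for 5 min at room temperature, then incubated with compound for 15 min. After 400 uM selenite was added, NADPH fluorescence (Ex 340/Em 450 nm) was followed for 8 min.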
Giardia kill – kills Giardia lamblia; Giardia lamblia trophozoite viability; activity change, % at 7.66 µM, hits read low; hit rate 0.15% among 340,000; AID 540267; in the data active = activity change below about -80%; inconclusive = between about -30% and that limit;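 note: parasites exposed to compound for two days anaerobically before the ATP read; % is set by controls: 0 for no effect and ±100 for the full control effect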
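Trophozoite viability was measured as ATP-dependent luminescence, read 15-30 min after reagent addition. Before that, parasites at 100 cells/well were exposed to compounds for 48 h, anaerobically, at 37 deg C.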
BRCA1 expr act – activators of BRCA1 expression. hit rate 1.1% among 380,000. AID 624202. MCF7-BRCA1-FFLuc reporter, luminescence, 48 h; response scale: scaled: vehicle 0%, 10 µM genistein 100%. Potency, µM (doses to about 46.1 µM), inactives show at the top dose activation, hits mostly activators; note: potency is the fitted concentration of half-maximal effect; nearly all actives have a fitted effect of over 80% in size
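Quantitative HTS in MCF7 cells stably reporting BRCA1 expression via firefly luciferase. Compound treatment lasts 48 h at 37 °C in phenol-red free MEM. Activation is expressed relative to genistein at 10 microM and DMSO.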
IL-2 act – activators of IL-2 | IL-2 activation reporter assay, cell-based qHTS; stimulated with anti-CD3/CD4/CD28 beads; in transgenic mouse T cells | activation, % (series mostly up to about 46 µM) | hit rate 0.065% among 360,000 | AID 652025; in the data active = activation above about 50%; inconclusive = mostly about 30% to 49%; note: 0% is about no effect
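Readout is EGFP and DsRed signal by fluorescent plate cytometry after 18 h at 37 degrees C. Transgenic mouse T cells (750/well) received compound for 60 min before bead stimulation (anti-CD3, anti-CD4, anti-CD28); memory T cells served as non-tolerant control.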
mIDH1 inhibitor – human IDH1 R132H inhibition; O75874; IDH1-R132H enzyme, NADPH consumption, diaphorase/resazurin fluorescence; Potency, µM (series often up to 76.6 µM), without a hit: at the top dose activity change, negative = inhibition, hits mostly inhibitors; hit rate 0.093% among 390,000; AID 602179; note: potency is the fitted concentration of half-maximal effect; % is set by controls: 0 for no effect and ±100 for the full control effect; nearly all actives have a fitted effect of over 65% in size
Target sequence (O75874 whole entry R132H, stated change not applied): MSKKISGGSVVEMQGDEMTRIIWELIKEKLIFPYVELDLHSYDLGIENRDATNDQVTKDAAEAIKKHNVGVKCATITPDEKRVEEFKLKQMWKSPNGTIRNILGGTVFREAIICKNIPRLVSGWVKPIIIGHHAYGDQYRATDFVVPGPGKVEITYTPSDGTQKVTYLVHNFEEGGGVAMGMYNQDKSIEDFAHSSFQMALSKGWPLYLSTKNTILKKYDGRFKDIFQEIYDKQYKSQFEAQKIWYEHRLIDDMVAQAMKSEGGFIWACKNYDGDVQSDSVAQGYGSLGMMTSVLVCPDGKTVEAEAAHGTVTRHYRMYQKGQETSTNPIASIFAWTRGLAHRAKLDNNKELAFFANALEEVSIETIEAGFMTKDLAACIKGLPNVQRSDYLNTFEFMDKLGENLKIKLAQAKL
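IDH1-R132H (0.5 ug/mL dispensed) in pH 7.5 Tris buffer was preincubated 30 min with compound, then given a substrate mix of 0.016 mM NADPH and 2 mM alpha-KG for 80 min at room temperature; remaining NADPH was read by diaphorase/resazurin fluorescence.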
TrxR1 substrate – is turned over as a substrate by rat TrxR1; purified TrxR1 substrate turnover, NADPH consumption readout; Potency, µM (top dose mostly 114 µM), for the others: at the top dose activity change, negative = substrate turnover; hit rate 0.01% among 390,000; O89049; AID 588456; note: potency is the fitted concentration of half-maximal effect; % is set by controls: 0 for no effect and ±100 for the full control effect; nearly all actives have a fitted effect of over 50% in size
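Rat TrxR1, dispensed at 90 nM, was prereduced with 400 uM NADPH (final) for 5 min at ~22 deg C, then incubated with compound 15 min before 400 uM selenite. A first-read NADPH fluorescence drop versus no-compound background flagged substrates.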
* marks the source's active call; other numbers are inactive results; ? = inconclusive; . = no result shown; [ ] = remark or other dose. Unless noted, calls come from the whole dose curve; as a rule, active = well fitted curve in the direction sought with a large enough effect; inconclusive = small, poorly fitted or top-dose-only effect, or another doubt; inactive = no such curve, though single readings can be large; an effect the other way counts as inactive or inconclusive.

SMILES	rTrxR1 inhibitor	Giardia kill	BRCA1 expr act	IL-2 act	mIDH1 inhibitor	TrxR1 substrate
COc1ccc(OC)c(NC(=O)c2c(NCc3cccs3)sc3c2CCCC3)c1	45µM*	-2	-56%	.	-4%	-5%
Cc1cccc(NCc2ccc(O)c3ncccc23)c1	0.79µM*	?	-35%	0	8%	4%
COc1ccc(-c2ccc(NC(=O)c3ccco3)cc2)nn1	-16%[57.1 µM]	-93*	?	0	2%	-6%[57.1 µM]
CC(=O)c1ccc(NS(=O)(=O)c2ccc(Br)s2)cc1	-8%	.	6%	.	-3%	-4%
CC(=O)N1CCN(c2nnc(-c3ccccc3)c3ccccc23)CC1	5%	48	-3%	-1	13%	-3%
O=C(NCCCc1ccccc1)c1cnc2n(c1=O)CCS2	30%	11	6.3µM*	3	-5%	-9%
O=C(CN1C(=O)NC2(CCCCC2)C1=O)Oc1ccc2c(C(F)(F)F)cc(=O)oc2c1	40µM*	15	1%	0	-5%	9%
Cc1cc(O)c(C(c2ccccc2Cl)N2CCN(c3ccccc3)CC2)c(=O)n1Cc1ccco1 (stereo not given)	?	.	.	.	14%	2%[57.1 µM]
O=C(NCc1cccs1)c1csc2c1CCCCC2	10%	13	63%	-2	16%	4%
O=C1CCSc2ccc(S(=O)(=O)Nc3ccc(Cl)c(C(F)(F)F)c3)cc2N1	10%	.	4%	.	4%	-2%
O=C1CN(S(=O)(=O)c2cc(Br)ccc2Br)CCN1	13%	-7	6%	0	5%	1%
Cc1c(CC(=O)NCCc2ccccc2F)c(=O)oc2c(C)c3occ(C(C)(C)C)c3cc12	33%	.	.	.	-10%	9%
COCc1nc2oc3ccc(F)cc3c(=O)c2cc1C(=O)OC	4%[57.1 µM]	6	4µM*	-5	2%	-9%
Cc1cc(C)c2c(n1)nn1c(C)c(CCC(=O)NCc3ccc(Cl)cc3)c(C)nc21	8%	.	.	.	5%	17%
Cc1cccc(C(=O)Nc2ccccc2OCc2cc(=O)n3cc(C)ccc3n2)c1	16%[57.1 µM]	.	.	.	-2%	6%[57.1 µM]
Cc1ccnc(SCC(=O)c2cccs2)n1	-16%	23	2.5µM*	2	-4%	-9%
CSc1ccc(/C=C/C(=O)NC(=O)c2ccccc2O)cc1	6%	6	13µM*	0	-6%	-2%
O=C(c1cc2ccccc2o1)N1CCCCCC1	12%	4	8.9µM*	-4	3%	-3%
Cc1ccc(CNC(=O)c2ccc(CSCc3ccc(C)cc3)o2)cc1	4%[57.1 µM]	.	.	.	-15%	-1%[57.1 µM]
O=C(NCc1ccco1)c1ccc(COc2cc(Cl)ccc2Cl)cc1	-17%	7	7.9µM*	1	-1%	-15%
C=CC(=O)Oc1ccc(N2Cc3ccccc3C2=O)cc1	3.5µM*	-13	21%	2	-5%	-2%
O=C(OCc1ccccc1F)c1ccc2c(c1)-c1ccccc1C2=O	6%	-2	7.1µM*	3	-10%	-6%
COc1cccc(-c2cnc(C(O)c3ccccc3)[nH]2)c1 (stereo not given)	.	.	11µM*	0	.	.
CC1(C)Cc2c(c(N3CCOCC3)nc3sc4c(NCc5ccccc5)nnnc4c23)CS1	-13%	-9	-43%	-2	-2%	4%
COc1ccc(Cl)cc1NC(=O)Cn1c(=O)n2nc(-c3ccccc3)nc2c2ccccc21	19%	.	.	.	0%	4%
CCC(=O)Nc1cccc(NC(=S)NC(=O)c2ccc(C)cc2)c1	?	-24	?	0	-1%	0%
CCOC(=O)c1ccc(NCCOC)c([N+](=O)[O-])c1	7%[57.1 µM]	-10	13µM*	1	9%	-5%[57.1 µM]
O=C(O)CN1C(=O)/C(=C/c2ccc(N3CCCCC3)o2)SC1=S	28µM*	-26	-18%	0	10µM*	5%
COC(=O)/C=C/c1ccc2c(c1)S(=O)(=O)N(C1CCCC1)[C@H]2CC(=O)OC	25%	.	.	.	.	-3%

Source: PubChem BioAssay (National Center for Advancing Translational Sciences (NCATS))
